Test results published in PubChem BioAssay AID504452 (The Scripps Research Institute Molecular Screening Center, 2011).
Active and inactive are the calls of the source. No stated cut-off is given here; in the data, active means activation above about 85%; inactive means the rest.

Target: Peroxisome proliferator-activated receptor gamma (Homo sapiens) (UniProt P37231)
Experiment: PPARg partial agonist activation, primary screen, cell-based, luciferase reporter, luminescence (AID 504452);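 further: Cos-1 cells carrying PPARgamma and a response element luciferase reporter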
Conditions: at 5 µM, stronger effect = higher value; activation (% of full agonist control): measured here: relative to full agonist control

Sequence of Peroxisome proliferator-activated receptor gamma (Homo sapiens) (P37231 whole entry, looked up): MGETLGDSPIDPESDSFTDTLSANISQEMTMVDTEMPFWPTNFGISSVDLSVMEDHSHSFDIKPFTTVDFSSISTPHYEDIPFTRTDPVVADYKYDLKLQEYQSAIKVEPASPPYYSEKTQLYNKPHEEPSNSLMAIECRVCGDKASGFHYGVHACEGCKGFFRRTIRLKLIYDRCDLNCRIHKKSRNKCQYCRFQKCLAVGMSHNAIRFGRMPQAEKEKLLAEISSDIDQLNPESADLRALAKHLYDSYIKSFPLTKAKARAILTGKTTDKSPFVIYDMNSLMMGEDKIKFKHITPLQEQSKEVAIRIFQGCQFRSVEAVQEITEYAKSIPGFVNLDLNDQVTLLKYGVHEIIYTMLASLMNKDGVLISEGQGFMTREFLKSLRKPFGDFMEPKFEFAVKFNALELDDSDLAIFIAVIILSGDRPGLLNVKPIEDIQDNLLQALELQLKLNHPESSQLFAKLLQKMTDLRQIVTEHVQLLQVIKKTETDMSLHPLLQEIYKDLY

| SMILES | activation (% of full agonist control) [%] | activation (% of partial agonist control) |
| --- | --- | --- |
| COC(=O)C1=CN(Cc2ccc(F)cc2)C=C(C(=O)OC)C1c1ccc(O)c(OC)c1 | 26.8 | 59.4% (inactive) |
| CC(=O)N1CCN(C(=O)c2ccccc2NS(=O)(=O)c2ccc(F)cc2)CC1 | 30.5 | 67.6% (inactive) |
| C=CCSc1nnc(N2C(=O)C(O)=C(C(=O)c3ccco3)C2c2ccc(F)cc2)s1 (centres undefined) | 30.5 | 67.6% (inactive) |
| CCOc1ccc2nc(N3C(=O)C(O)=C(C(=O)c4ccco4)C3c3ccco3)sc2c1 (centres undefined) | 38.5 | 85.2% (active) |
| O=C(c1nc2ccccn2c1CN1CCCC(O)C1)N1CCN(C2CCCCC2)CC1 (centres undefined) | 46.4 | 103% (active) |
| CC(=O)Nc1cccc(-n2c(=O)n(Cc3ccccc3)c(=O)c3[nH]cnc32)c1 | 36.6 | 81.1% (inactive) |
| O=C(CSc1nc(=O)n(CCN2CCOCC2)c2c1CCCC2)Nc1cccc([N+](=O)[O-])c1 | 47.7 | 106% (active) |
| COc1cccc(Cn2nc3c4cc(F)ccc4n(Cc4ccc(F)cc4)cc-3c2=O)c1 | 38.8 | 85.9% (active) |
| Cc1cc(N2C(=O)C(O)=C(C(=O)c3ccc(C)o3)C2c2cccc(Oc3ccccc3)c2)no1 (centres undefined) | 34.1 | 75.5% (inactive) |
| O=C(Nc1c(C(=O)Nc2ccc3c(c2)OCCO3)cnn1-c1ccccc1Cl)c1ccco1 | 47.5 | 105% (active) |
| Cc1cccn2c(=O)c(/C=C(\C#N)C(=O)NC3CCS(=O)(=O)C3)c(Oc3ccc(F)cc3)nc12 (centres undefined) | 34.6 | 76.7% (inactive) |
| Cc1ccc(O)c(C(=O)c2cc(C#N)c(=O)n(C(C)c3ccccc3)c2)c1 (centres undefined) | 33.3 | 73.7% (inactive) |
